Bioassay records: PubChem BioAssay, several laboratories
ERa SRC1 inh – blocks coactivator binding to human estrogen receptor alpha. P03372. TR-FRET ER-alpha LBD / SRC-1 peptide, estradiol-bound. inhibition, % at 25.6 µM. 1.7% of 86,000 active; in the data active = inhibition above about 50%;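 note: 0% = receptor plus peptide control and 100% = peptide only without receptor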
Smad3 FoxH1 inh – inhibitors of human Smad3 transcription factor binding | P84022 | TR-FRET Smad3/Dy647-FoxH1 peptide binding, europium anti-His | inhibition, % at 25 µM | 0.29% of 88,000 active;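 active = compounds that reduce the energy-transfer binding signal between the protein and its labelled peptide by more than half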;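 note: 0% = Smad3 plus labelled peptide maximal FRET and 100% = peptide-only background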
Target sequence (P84022 whole entry, looked up): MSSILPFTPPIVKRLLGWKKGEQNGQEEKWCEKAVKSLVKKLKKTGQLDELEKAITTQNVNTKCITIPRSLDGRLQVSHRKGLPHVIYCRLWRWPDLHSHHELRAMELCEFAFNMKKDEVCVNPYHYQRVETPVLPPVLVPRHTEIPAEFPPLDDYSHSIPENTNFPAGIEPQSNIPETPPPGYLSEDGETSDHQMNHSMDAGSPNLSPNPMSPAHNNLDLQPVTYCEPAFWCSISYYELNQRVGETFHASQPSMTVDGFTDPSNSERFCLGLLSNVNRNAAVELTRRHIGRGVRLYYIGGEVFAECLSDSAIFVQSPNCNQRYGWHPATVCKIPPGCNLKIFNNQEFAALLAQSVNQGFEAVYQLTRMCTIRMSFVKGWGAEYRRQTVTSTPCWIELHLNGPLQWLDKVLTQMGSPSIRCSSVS
ERb SRC1 inh – ER-beta (human) coactivator binding inhibition; Q92731; TR-FRET ER-beta LBD / SRC1-Cy5 peptide binding; receptor agonist-loaded with 1 µM estradiol; inhibition, % at 25.6 µM; 1.3% of 86,000 active; AID 633;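 active = compounds whose percent inhibition of the receptor-coactivator binding signal exceeds about 50% in the single-dose screen, limit read from the data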;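 note: 0% = receptor plus peptide wells without compound and 100% = peptide-only wells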
ERa SRC1 pot – ER-alpha (human) coactivator binding potentiation; P03372; TR-FRET ERalpha-LBD/SRC-Cy5 coactivator binding, 2 h; 100 = basal binding, no effect; coactivator binding (% of control), % at 25.6 µM; 1.3% of 86,000 active; in the data active = activity above about 200%;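 note: binding measured in presence of low estradiol as agonist stimulus; 0% = peptide alone without receptor and 100% = receptor with peptide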
Calb biofilm kill – kills Candida albicans biofilms; C. albicans biofilm + clotrimazole, Alamar Blue; inhibition, % at 6 µM; 0.14% of 85,000 active; AID 834;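 active = inhibition above 20%; inactive = inhibition below 20%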;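 note: preformed 24 hr biofilms exposed to compound for 48 hr; 0% = biofilm without compound and 100% = blank killed by clotrimazole plus chlorhexidine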
The depositor's hits bear a star; [ ] = remark or other dose. A selection: hits, their analogues and other compounds. The true share with any hit is near 3.8%.

For Cc1cccc(C(=O)Nc2cccc(C(=O)N3CCOCC3)c2)c1 the results were ERa SRC1 inh 6.7, Smad3 FoxH1 inh 7.2, ERb SRC1 inh 3.0, ERa SRC1 pot 238.6* and Calb biofilm kill 3.5.
Screening C[C@]12CC[C@@H]3c4ccc(O)cc4[C@@H](O)C[C@H]3[C@@H]1CC[C@@H]2O returned ERa SRC1 inh -0.2, Smad3 FoxH1 inh -18.3, ERb SRC1 inh 12.4, ERa SRC1 pot 530.4* and Calb biofilm kill 2.2.
Screening CCN1CCc2nc(SCC(=O)Nc3ccc(OC)cc3)c(C#N)cc2C1 returned ERa SRC1 inh 38.8, Smad3 FoxH1 inh -8.1, ERb SRC1 inh 5.2, ERa SRC1 pot 11.3 and Calb biofilm kill 3.4.
`O=c1c2ccccc2nc(SCc2nc3ccccc3s2)n1Cc1ccco1` gave ERa SRC1 inh 2.9, Smad3 FoxH1 inh 3.8, ERb SRC1 inh 2.4, ERa SRC1 pot 162.5 and Calb biofilm kill 5.3.
`CCOc1cccc(=O)c2c(C)n(C)c(C)c12` gave ERa SRC1 inh 7.5, Smad3 FoxH1 inh 5.8, ERb SRC1 inh 12.5, ERa SRC1 pot 77.9 and Calb biofilm kill 3.9.
`O=C(Nc1ncc2c(n1)CC(c1ccco1)CC2=O)c1ccccc1` (centres undefined) gave ERa SRC1 inh -15.6, Smad3 FoxH1 inh -0.5, ERb SRC1 inh 6.2, ERa SRC1 pot 88.6 and Calb biofilm kill 0.4.
`CCCCn1c(CN2CCN(c3cccc(Cl)c3)CC2)nc2c1c(=O)[nH]c(=O)n2C` gave ERa SRC1 inh -17.5, Smad3 FoxH1 inh 3.9, ERb SRC1 inh -31.6, ERa SRC1 pot 88.6 and Calb biofilm kill 2.7.
`COc1ccccc1-c1nn2c(-c3ccc(C(C)(C)C)cc3)nnc2s1` gave ERa SRC1 inh 43.8, Smad3 FoxH1 inh 10.2, ERb SRC1 inh 42.3, ERa SRC1 pot 241.1* and Calb biofilm kill 5.0.
For O=C(O)c1ccc(NS(=O)(=O)Cc2ccccc2)cc1 the results were Smad3 FoxH1 inh -2.5.
O=C1NCCCC2c3c(cc(Br)c(O)c3Br)OC12N1CCOCC1 (centres undefined) was read as ERa SRC1 inh 13.7, Smad3 FoxH1 inh 5.4, ERb SRC1 inh 25.0, ERa SRC1 pot 62.0 and Calb biofilm kill -4.1.
For c1ccc2cc(-c3cc(-c4cc(-c5ccc6ccccc6c5)on4)no3)ccc2c1 the results were Smad3 FoxH1 inh 6.4.
Screening COc1ccc(N2CC(C(=O)O)CC2=O)cc1 (centres undefined) returned ERa SRC1 inh -23.2, Smad3 FoxH1 inh -3.3, ERb SRC1 inh 70.6*, ERa SRC1 pot 106.8 and Calb biofilm kill 1.5.
For Nc1cc2c(cc1C(=O)c1ccccc1)OCCO2 the results were ERa SRC1 inh -9.0, Smad3 FoxH1 inh -6.1, ERb SRC1 inh -17.7, ERa SRC1 pot 97.0 and Calb biofilm kill 8.0.
Screening Cc1ccc2cccc(S(=O)(=O)Nc3ccc4c(c3)OCO4)c2n1 returned ERa SRC1 inh 82.8*[fluorescence artefact?], Smad3 FoxH1 inh 6.0, ERb SRC1 inh 74.8*[fluorescence artefact?], ERa SRC1 pot 24.7 and Calb biofilm kill 4.5.
`O=C(CN1CCCCC1)N1CCCc2c1c(=O)oc1ccc(OCc3ccccc3)cc21` gave ERa SRC1 inh 0.9, Smad3 FoxH1 inh 1.6, ERb SRC1 inh -5.2, ERa SRC1 pot 326.6*[fluorescence artefact?] and Calb biofilm kill 6.9.
Screening O=c1c2c3c(sc2nc2sc(CN4CCCCC4)cn12)CCCC3 returned ERa SRC1 inh 51.4*[fluorescence artefact?], Smad3 FoxH1 inh 20.5, ERb SRC1 inh 29.2, ERa SRC1 pot 268.0*[fluorescence artefact?] and Calb biofilm kill 4.1.
CC(=O)Nc1ccc(-c2nnc(SCC(=O)n3c4c(c5ccccc53)CCCC4)n2C)cc1 was read as ERa SRC1 inh -24.1, Smad3 FoxH1 inh 9.6, ERb SRC1 inh -14.6, ERa SRC1 pot 256.2* and Calb biofilm kill 4.6.
For COc1ccc2c(=O)c(-c3cnn(-c4ccccc4)c3)c(C)oc2c1 the results were ERa SRC1 inh 0.0, Smad3 FoxH1 inh 16.0, ERb SRC1 inh -7.0, ERa SRC1 pot 112.3 and Calb biofilm kill -2.9.
For CCOC(=O)CNC(=O)C(Cc1ccccc1)NS(=O)(=O)c1ccc2c(c1)CCC(=O)N2 (centres undefined) the results were ERa SRC1 inh -3.0, Smad3 FoxH1 inh 4.8, ERb SRC1 inh 85.9* and ERa SRC1 pot 100.7.
For C=CCSc1nc2c(c(=O)[nH]c(=O)n2C)n1Cc1ccc(C)cc1 the results were ERa SRC1 inh 17.9, Smad3 FoxH1 inh -13.0, ERb SRC1 inh -5.5, ERa SRC1 pot 148.4 and Calb biofilm kill 0.2.
Screening Cc1cc(C)c2nc(-c3ccccn3)cc(C(=O)NCc3ccco3)c2c1 returned ERa SRC1 inh 66.4*, Smad3 FoxH1 inh 5.8, ERb SRC1 inh 62.6*[fluorescence artefact?], ERa SRC1 pot 83.0 and Calb biofilm kill 3.3.
CCOC(=O)Cn1c(CN2CCN(c3cccc(Cl)c3)CC2)nc2c1c(=O)[nH]c(=O)n2C was read as ERa SRC1 inh -3.3, Smad3 FoxH1 inh -5.8, ERb SRC1 inh 70.7*[fluorescence artefact?], ERa SRC1 pot 123.3 and Calb biofilm kill 7.3.
For CC(=O)Nc1ccc(Cc2ccc3[nH]c(=O)cc(C)c3c2)cc1 the results were Smad3 FoxH1 inh 6.5.
CC(=O)Nc1nonc1-c1nc2ccccc2n1Cc1nnc(C)o1 was read as ERa SRC1 inh 13.2, Smad3 FoxH1 inh -6.7, ERb SRC1 inh 31.4, ERa SRC1 pot 79.0 and Calb biofilm kill -1.7.
O=C(O)c1cc(Cl)cc(Cc2cc(Cl)cc(C(=O)O)c2O)c1O was read as Smad3 FoxH1 inh 15.1.
COc1ccc(CC(=O)n2nc(-c3ccc(Cl)cc3)nc2NCc2ccco2)cc1 was read as ERa SRC1 inh 5.6, Smad3 FoxH1 inh -5.5, ERb SRC1 inh -2.0, ERa SRC1 pot 94.2 and Calb biofilm kill 1.5.
CN(C)c1nc(SCCOC(=O)Nc2ccccc2)nc(N(C)C)n1 was read as ERa SRC1 inh -5.7, Smad3 FoxH1 inh -2.2, ERb SRC1 inh -4.8, ERa SRC1 pot 127.2 and Calb biofilm kill 6.3.
For Cc1nn(C)c(C)c1CN(C)C(=O)c1cnn2c1NC(c1ccccc1)CC2C(F)(F)F (centres undefined) the results were ERa SRC1 inh 3.7, Smad3 FoxH1 inh 11.1, ERb SRC1 inh 55.8*, ERa SRC1 pot 100.0 and Calb biofilm kill 8.6.
For CC(C)(CO[C@@H]1C[C@@H]2CC[C@@]1(C)C2(C)C)[N+](=O)[O-] the results were Smad3 FoxH1 inh -1.8.
`C=C(CC(=O)O)C(=O)O` (tested in a mixture with another compound) gave Smad3 FoxH1 inh 86.6*.
For CC1(C)CC(=O)C(C(c2cccc(O)c2O)C2C(=O)CC(C)(C)CC2=O)C(=O)C1 the results were Smad3 FoxH1 inh -5.0.
Cc1cc(-n2ccnc2)n2c(nc3ccccc32)c1C#N was read as ERa SRC1 inh 3.9, Smad3 FoxH1 inh -8.6, ERb SRC1 inh 5.8, ERa SRC1 pot 69.2 and Calb biofilm kill 1.4.
Fc1ccc(Cc2nnc(-c3cccs3)o2)cc1 was read as ERa SRC1 inh -11.5, Smad3 FoxH1 inh -0.2, ERb SRC1 inh -2.5, ERa SRC1 pot 124.7 and Calb biofilm kill 24.1*.
`O=C(Nc1ccc2oc(-c3ccccc3F)nc2c1)c1cncc(Br)c1` gave ERa SRC1 inh 53.7*, Smad3 FoxH1 inh 3.0, ERb SRC1 inh 28.3, ERa SRC1 pot 164.0 and Calb biofilm kill 8.4.
`Cn1cnnc1SCC(=O)Nc1sccc1C#N` gave ERa SRC1 inh 28.2, Smad3 FoxH1 inh 5.4, ERb SRC1 inh 18.9, ERa SRC1 pot 73.5 and Calb biofilm kill 3.8.
`COc1ccc2cc(CN(CCCN3CCOCC3)Cc3nnnn3C3CCCC3)c(=O)[nH]c2c1` gave ERa SRC1 inh -10.0, Smad3 FoxH1 inh -8.0, ERb SRC1 inh -10.4, ERa SRC1 pot 261.4*[fluorescence artefact?] and Calb biofilm kill 4.9.
Screening Cc1cc(NC(=O)c2cc(-c3ccccn3)nc3ccccc23)no1 returned ERa SRC1 inh -6.8, Smad3 FoxH1 inh 0.9, ERb SRC1 inh -12.5, ERa SRC1 pot 87.6 and Calb biofilm kill 7.5.
